Screening results deposited in PubChem by National Center for Advancing Translational Sciences (NCATS).
TGFb inhibitor: qHTS for Inhibitors of TGF-b; HepG2 CAGA-GFP TGF-b/SMAD3 reporter, GFP fluorescence, 18 h; TGF-beta stimulated, 500 pg/mL final; Potency, µM (titrated, usually from 46.1 µM), actives largely listed as inhibitors; 410,000 tested, 1.2% active; AID 588855, 2011; further: nearly all actives have a fitted effect of over 65% in size
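Read-out: total well GFP (ex488/em500-530) summed from mean per-cell fluorescence. Cells: HEPG2 CAGA-GFP, 1% FBS DMEM, 18 h at 37 degrees C with 500 pg/mL final TGF-beta. Unstimulated wells served as the full-inhibition control; stimulated DMSO wells = 0%.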
HepG2 tox-1: qHTS for Inhibitors of TGF-b: Cytotox Counterscreen. AID 588856, 2011. 410,000 tested, 0.76% active. HepG2 CAGA-GFP viability, ATP luminescence, 18 h. Potency, µM (titrated, usually from 46.1 µM), hits mostly cytotoxic
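HepG2 CAGA-GFP cells (1000/well, DMEM with 1% FBS) received compound, then TGF-beta at 500 pg/mL final, and were incubated 18 hours at 37 degrees C. Viability was read by CellTiter-Glo luminescence. Media-only wells were set as complete cell-killing and DMSO as no toxicity.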
ATXN2 expr inh: Primary qHTS for Inhibitors of ATXN expression; HEK-293 ATXN2-luciferase reporter, luminescence, 24 h; Potency, µM (series often up to 57 µM), usual class: inhibitors; 360,000 tested, 0.72% active; AID 1745845, 2022; further: nearly all actives have a fitted effect of over 55% in size
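qHTS (up to 57 uM final) was run with 24 h compound exposure of reporter cells at 37 °C. Each well was multiplexed: SteadyGlo luminescence measured ATXN2-luciferase expression after a fluorogenic Gly-Phe-AFC viability readout (25 uM final).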
uPA surface inh: qHTS for Inhibitors of Cell Surface uPA Generation. Potency, µM (top dose mostly 38.3 µM), actives largely listed as inhibitors. 330,000 tested, 0.31% active. cell surface uPA generation assay, qHTS; active means well fitted inhibition curve with a large enough effect; inconclusive means small, poorly fitted or top-dose-only effect; inactive means no such curve, though single readings can be large or run the other way; tested in mouse RAW 264.7 cells; further: nearly all actives have a fitted effect of over 55% in size
S2 tox: Viability Counterscreen for Primary qHTS for Inhibitors of ATXN expression; 400,000 tested, 0.49% active; S2 cells (HEK-293 line with an ATXN2-luciferase reporter) viability, CellTiter-Fluor protease fluorescence, 24 h; Potency, µM (top dose mostly 56.7 µM), most hits filed as cytotoxic; AID 651635, 2014; further: nearly all actives have a fitted effect of over 40% in size
Giardia kill: Small Molecules that selectively kill Giardia lamblia: qHTS. Giardia lamblia trophozoite viability. 340,000 tested, 0.15% active. activity change, % at 7.66 µM, hits read low. AID 540267, 2011; in the data active means activity change below about -80%; inconclusive means between about -30% and that limit;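 further: parasites exposed to compound for two days anaerobically before the ATP read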
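Each well holds 100 Giardia trophozoites and compound. After two days (48 hrs) at 37 deg C in anaerobic conditions, ATP is quantified by luminescence.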
TGFb confirm: qHTS for Inhibitors of TGF-b: Confirmation of Cherry Picks | shares compounds with TGFb inhibitor | HepG2 CAGA-GFP TGF-b reporter, GFP fluorescence, 18 h; cells stimulated with TGF-beta, 500 pg/mL | AID 720534, 2013 | Potency, µM (highest dose often 46.1 µM), hits mostly inhibitors | 1,600 tested, 63% active; further: nearly all actives have a fitted effect of over 65% in size
HepG2 tox-2: qHTS for Inhibitors of TGF-b: Cytotox Counterscreen for Cherry Picks; shares compounds with TGFb inhibitor; Potency, µM (highest dose often 46.1 µM), most hits filed as inhibitors; 1,600 tested, 27% active; AID 720535, 2013; HepG2 CAGA-GFP viability, ATP luminescence, 18 h; cells stimulated with TGF-beta, 500 pg/mL; further: nearly all actives have a fitted effect of over 70% in size
TGFb CCL64 inh: qHTS for Inhibitors of TGF-b: CCL64 Cells Orthogonal Assay for Cherry Picks | shares compounds with TGFb inhibitor | CCL64 CAGA-GFP reporter, TGF-b stimulated, GFP fluorescence, 18 h | Potency, µM (titrated, usually from 46.1 µM), most hits filed as inhibitors | 1,600 tested, 41% active; further: nearly all actives have a fitted effect of over 65% in size
TGFb COP inh: qHTS for Inhibitors of TGF-b: Hit Validation in HepG2 Cells using COP promoter; shares compounds with TGFb inhibitor; HepG2 COP-GFP TGF-b reporter, GFP fluorescence, 18 h; cells stimulated by added recombinant TGF-beta; Potency, µM (series often up to 46.1 µM), most hits filed as inhibitors; 1,600 tested, 3% active; AID 720537, 2013; further: nearly all actives have a fitted effect of over 70% in size
A number is an active result; - = inactive; ? = inconclusive; . = no result shown. Shown are actives, neighbours in structure and some others; about 2.6% of the full set was active somewhere. Unless noted, the call rests on the fitted dose curve; in most records, active means well fitted curve in the direction sought with a large enough effect; inconclusive means small, poorly fitted or top-dose-only effect, or another doubt; inactive means no such curve, though single readings can be large; an effect the other way counts as inactive or inconclusive.

SMILES | TGFb inhibitor | HepG2 tox-1 | ATXN2 expr inh | uPA surface inh | S2 tox | Giardia kill | TGFb confirm | HepG2 tox-2 | TGFb CCL64 inh | TGFb COP inh
Cc1cc(C(=O)Nc2ccc3c(c2)OCCO3)nn1C(C)(C)C | - | - | - | - | - | - | . | . | . | .
COc1ccccc1-c1nn2c(=O)cc(CN3CCN(C(=O)Nc4ccc(C)cc4Cl)CC3)nc2s1 | - | - | - | . | ? | . | . | . | . | .
Cc1ccc(S(=O)(=O)N2CCC(=O)N(CCOC(=O)Nc3cccc(Cl)c3)CC2)cc1 | ? | - | - | - | - | - | . | . | . | .
Nc1nc(Nc2ccccc2F)sc1C(=O)c1ccccc1 | ? | - | - | ? | ? | - | . | . | . | .
CCOC(=O)[C@]12Cc3cc(OC)ccc3[C@H]1N(Cc1ccccc1)C(=O)c1cc(F)c(F)cc12 | ? | - | - | ? | - | - | . | . | . | .
CC(C)c1ccc(N2C(=O)NC(=O)/C(=C\C=C\c3ccco3)C2=O)cc1 | 10µM | - | ? | - | 28µM | - | 4.1µM | 7.3µM | 5.8µM | -
COc1ccc(CC2NCCc3cc(OC)c(OC)cc32)cc1OC (stereo not given) | . | . | - | . | . | . | . | . | . | .
CCC1(O)C(=O)OCc2c1cc1n(c2=O)Cc2cc3cc(O)ccc3nc2-1 (stereo not given) | ? | - | - | - | . | - | . | . | . | .
Oc1ccccc1-[n+]1c(-c2ccccc2)cc(-c2ccccc2)c(O)c1-c1ccccc1 | 11µM | - | - | ? | - | - | ? | ? | 23µM | -
CCC1(OC(=O)CN)C(=O)OCc2c1cc1n(c2=O)Cc2cc3ccccc3nc2-1 (stereo not given) | 2.2µM | - | 0.0095µM | - | . | - | 1.2µM | 0.58µM | 2.3µM | -
CC(C)(C)n1nnnc1C(c1cc2ccccc2o1)N1CCC2(CC1)C(=O)NCN2c1ccccc1 (stereo not given) | ? | - | - | . | . | . | . | . | . | .
CCN(CC)CCNC(=O)c1c(O)c2ccccc2n(Cc2ccccc2)c1=O | - | - | - | - | ? | - | . | . | . | .
O=Nc1c(-c2ccccc2)n(O)[n+]([O-])c1-c1ccccc1 | - | - | . | . | ? | . | . | . | . | .
O=Cc1cn(Cc2ccccc2F)c2ccccc12 | 0.89µM | - | ? | - | - | - | 0.46µM | 1µM | - | -
C[N+](C)(C)CC1CCCc2ccccc2C1=O (stereo not given) | ? | - | ? | - | ? | - | . | . | . | .
O=C1NCN(c2ccccc2)C12CCN(C(c1cc3ccccc3o1)c1nnnn1C1CCCCC1)CC2 (stereo not given) | 10µM | - | ? | . | ? | . | 18µM | ? | 23µM | ?
CCCN(c1ccc(C(C)C)cc1)S(=O)(=O)c1ccc2c(c1)oc(=O)n2CC(=O)OCC | ? | - | - | . | ? | . | . | . | . | .
Cn1nc(-c2ccc(C(=O)Nc3ccc(OC(F)(F)F)cc3)cc2)c2ccccc2c1=O | ? | - | - | . | ? | . | . | . | . | .
Cc1ccc(-n2nc3c(=O)n(CC(=O)NCC(C)c4ccccc4)nc(C)c3c2C)cc1 (stereo not given) | - | - | - | . | ? | . | . | . | . | .
CC(C)c1ccc(N2C(=O)NC(=O)/C(=C\c3cnc(-c4ccccc4)nc3)C2=O)cc1 | - | - | - | - | - | - | . | . | . | .
CC1OC(OC2CC(O)C3(CO)C4C(O)CC5(C)C(C6=CC(=O)OC6)CCC5(O)C4CCC3(O)C2)C(O)C(O)C1O (stereo not given) | 1.1µM | - | 0.006µM | - | ? | - | 3.7µM | 0.29µM | 0.21µM | -
Cc1cnc(SCc2ccccn2)nc1C1CCCN(C(=O)c2ccc(-c3ccccc3F)cc2)C1 (stereo not given) | . | . | . | . | - | . | . | . | . | .
CCOC(=O)[C@]12Cc3ccccc3[C@H]1N(Cc1ccccc1)C(=O)c1ccccc12 | - | - | ? | - | ? | - | . | . | . | .
O=C1CC(c2cccc(Br)c2)c2cc3c(cc2N1)CCC3 (stereo not given) | ? | - | - | ? | ? | - | . | . | . | .
CC1=CC2OC3CC4OC(=O)C=CC=CC(=O)OCCC(C)C(O)C(=O)OCC2(CC1O)C4(C)C31CO1 (stereo not given) | - | - | ? | - | ? | ? | 0.012µM | . | 0.0046µM | -
SMILES | TGFb inhibitor | HepG2 tox-1 | ATXN2 expr inh | uPA surface inh | S2 tox | Giardia kill | TGFb confirm | HepG2 tox-2 | TGFb CCL64 inh | TGFb COP inh
CN(C)C(=O)Oc1ccnc2cc(Cl)ccc12 | - | - | - | - | - | - | . | . | . | .
CNCC(O)c1ccc(OC(=O)C(C)(C)C)c(OC(=O)C(C)(C)C)c1 (stereo not given) | - | - | - | - | - | - | . | . | . | .
C=CCC[C@H](Cc1ccc(F)cc1)C(=O)OC[C@@H](Cc1c[nH]c2ccccc12)NC(=O)[C@H](CC=C)CC(=O)N(CCO)Cc1ccccc1 | 11µM | - | ? | ? | 20µM | - | 12µM | ? | 18µM | -
Cc1c(C(=O)NCc2ccc3c(c2)OCO3)cnn1-c1ncc2c(n1)-c1ccccc1CC2 | . | . | . | . | - | . | . | . | . | .
COc1cccc(Nc2nc(C(N)Cc3ccc(F)cc3)cs2)n1 (stereo not given) | ? | - | 25.1µM | . | ? | . | . | . | . | .
Cc1cccc(-n2nc(C)c(C(=O)N3CCN(c4ccccc4)CC3)c2-n2cccc2)c1 | ? | - | . | . | . | . | . | . | . | .
C[C@H](CO)N1C[C@H](C)[C@@H](CN(C)S(=O)(=O)c2ccccc2)Oc2c(NC(=O)Nc3ccc(C(F)(F)F)cc3)cccc2C1=O | 10µM | - | ? | ? | ? | - | 21µM | ? | ? | -
